Compound activity from PubChem.
The list is not random: actives were taken first. Their share in the collection is about 1.8%.
IkB sig inh: IkB Signaling | ABC-DLBCL IkBa-CBG/CBR dual luciferase ratio, 4 h; response scale: scaled: untreated 0%, proteasome inhibitor 100% | Potency, µM (doses to about 57.1 µM), for inactives: at the highest dose IkBa stabilization activation | 110,000 compounds, 0.04% hits | AID 445, 2006; active = well fitted curve in the direction sought with a large enough effect in the signal ratio, not every such curve was filed as active; inconclusive = small, poorly fitted or top-dose-only effect, or a change in a side signal; the % refers to the signal ratio;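 note: the direction sought is a rising ratio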
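Luminescence ratio of IκBα-fused green versus native red beetle luciferase in OCI-Ly3 cells, 4 h post-doxycycline with compound; red signal alone, scaled from basal (0%) to zero light (-100%), flagged nonspecific or cytotoxic effects.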
p53ts 39C kill: qHTS Screen for Compounds that Selectively Target Cancer Cells with p53 Mutations: Cytotoxicity of p53ts Cells at the Nonpermissive Temperature. H1299-p53A138V viability at 39C, ATP luminescence, 24 h. Potency, µM (titrated, usually from 46.1 µM), for inactives: at the highest dose activity change, negative = cell killing, most hits filed as cytotoxic. 130,000 compounds, 1.5% hits; note: % is set by controls: 0 for no effect and ±100 for the full control effect; nearly all actives have a fitted effect of over 55% in size
Imprint erasure: qHTS Assay for Compounds that Induce Erasure of Genomic Imprints; mouse ES Peg3-LacZ reporter, beta-gal luminescence, 40 h; Potency, µM (top dose mostly 60.7 µM), for inactives: top-dose activity change, positive = activation, hits mostly activators; 110,000 compounds, 0.02% hits; AID 1948, 2009
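Each well holds 300 Peg3LacZ-Neo (maternal) female ES cells incubated 40 h at 37C, 5% CO2. LacZ is measured by BetaGlo luminescence, with AC50 and maximum efficacy derived from dose-response curves.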
p53ts 32C tox: qHTS Screen for Compounds that Selectively Target Cancer Cells with p53 Mutations: Cytotoxicity of p53ts Cells at the Permissive Temperature | AID 924, 2007 | H1299-p53A138V at 32C, ATP luminescence viability, 24 h | 130,000 compounds, 0.93% hits | Potency, µM (doses to about 46.1 µM), inactives show at the highest dose activity change, negative = cytotoxicity, actives largely listed as cytotoxic;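 note: 0% = DMSO and -100% = full killing by reference compound; nearly all actives have a fitted effect of over 55% in size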
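ATP-content luminescence (ATPlite) read-out after 24 h compound exposure at 32C in H1299-p53A138V cells (600/well). Tested up to 46 uM. Normalized to DMSO (0%) and 100 uM tamoxifen (100% killing); Hill-fit AC50.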
* = called active by the depositor; ? = inconclusive; · = no result given; [ ] = dose if it differs, or a comment. Unless noted, calls come from the whole dose curve; as a rule, active = well fitted curve in the direction sought with a large enough effect; inconclusive = small, poorly fitted or top-dose-only effect, or another doubt; inactive = no such curve, though single readings can be large; an effect the other way counts as inactive or inconclusive. Potency is the fitted concentration of half-maximal effect.

SMILES | IkB sig inh | p53ts 39C kill | Imprint erasure | p53ts 32C tox
COc1cccc(NC(CNS(=O)(=O)c2ccc(Cl)cc2)c2ccccc2)c1 (stereo not given) | 0% | 13µM* | 2%[10.9 µM] | ?
O=C1CCNc2cc3ccccc3cc21 | ? | 16µM* | -31% | ?
Nc1nnc(C(=O)c2ccccc2N)s1 | 4% | ? | -3% | 16µM*
Cc1cc(C)cc(O)c1 | 1% | -11% | -7% | 1%[1.84 µM]
Cc1ccc(S(=O)(=O)N2CCC(C(=O)O)(c3ccccc3)CC2)cc1 | 2%[11.4 µM] | 24%[9.22 µM] | -8%[10.9 µM] | -2%[9.22 µM]
O=C(NCCc1ccccc1Cl)c1ccc2c(c1)nc1n2CCCCC1 | ? | 2.5µM* | -27%[10.9 µM] | 4µM*
Cc1cccc(-n2ncc3c(Nc4c(C)cc(C)cc4C)ncnc32)c1 | ? | -2% | -13%[10.9 µM] | 11%
CC(=O)OC[C@@H]1O[C@H](CCO/N=C(\C)CCC(=O)OC[C@@H]2O[C@H](C#Cc3ccccc3)C=C[C@@H]2Oc2ccc(C)cc2)C=C[C@@H]1OC(C)=O | · | 2%[9.22 µM] | · | 1%[9.22 µM]
CC(=O)c1c(C)[nH]c(C(=O)Nc2ccc(C)cn2)c1C | 0% | 5µM* | -79% | 2.5µM*
O=C(Nc1ccc([N+](=O)[O-])cc1Cl)c1cc(Cl)ccc1O | ? | 4µM* | -96% | ?
Cc1ccc2c(c1[N+](=O)[O-])C(=O)c1ccccc1C2=O | -4% | -19% | 14% | 10%[1.84 µM]
CCOc1ccc(CCNC(=O)c2ccc(Cn3c(=O)c4cccn4c4cccnc43)cc2)cc1 | -3% | ? | -19%[10.9 µM] | -14%
CC1CCCCN1C(=O)CSc1c2c(nc3cc(Cl)ccc13)CCCC2 (stereo not given) | ? | 13µM* | -16%[10.9 µM] | -13%
COc1cc2c(=O)n(Cc3ccccc3Cl)c(=O)n(CC(=O)Nc3ccccc3)c2cc1OC | ? | -11% | 3%[10.9 µM] | 1%
O=c1cc(-c2ccccc2)oc2c(O)c(O)ccc12 | · | 13µM* | -36% | ?
CCCCN(Cc1ccco1)C(=O)c1cc2c(s1)-c1c(C)cccc1OC2 | ? | ? | 17%[10.9 µM] | ?
Cn1c(=O)c2c(nc(NCc3ccccc3)n2Cc2ccccc2)n(C)c1=O | 6% | -4% | -21%[10.9 µM] | -13%
COc1ccc2nc3c(cc2c1)Cc1ccccc1-3 | · | 0.79µM* | -96% | 0.79µM*
CC1CCCN(C(=O)c2cc3ccc4cccnc4c3[nH]2)C1 (stereo not given) | ? | 1.6µM* | -57%[10.9 µM] | 0.79µM*
COc1ccc(CC(=O)NCCc2csc(-c3ccc(C(F)(F)F)cc3)n2)cc1 | 3% | -17% | 14%[10.9 µM] | 7%
COc1ccccc1N1CCN(CC(O)COc2ccc(C)cc2C(C)(C)C)CC1 (stereo not given) | ? | 25µM* | -13%[10.9 µM] | -24%
Fc1ccc(F)c(Nc2c3c(nc4ccc(Cl)cc24)CCC3)c1 | ? | -7% | -7%[10.9 µM] | -14%
Cc1nnc2c(Nc3cccc(O)c3)nc3ccccc3n12 | 15% | 3% | -10%[10.9 µM] | -5%
C[C@]12CC[C@H]3c4ccc(OC[C@H]5CO5)cc4CC[C@H]3[C@H]1CC[C@@H]2O | · | 0%[9.22 µM] | · | 0%[9.22 µM]
O=C(Nc1cccc(C(=O)N2CCCCC2)c1)c1nsc2ccccc12 | 1% | 10µM* | -8%[10.9 µM] | 16µM*
SMILES | IkB sig inh | p53ts 39C kill | Imprint erasure | p53ts 32C tox
CCCCN(CC)S(=O)(=O)c1cccc2cccnc12 | 0% | -5% | -16% | 8%
CCCC(=O)Nc1nnc(S(=O)(=O)N2CCCCCC2)s1 | -6% | -17% | -20%[10.9 µM] | -20%
CCCCN(CCCNC(=O)c1cc(Nc2ccc(OC)c(OC)c2)nc2ccccc12)Cc1ccccc1 | ? | 13µM* | -15%[10.9 µM] | -3%
Cc1c(C(=O)Nc2cccc(C(F)(F)F)c2)oc2ccc3c(c12)C(=O)CC(C)(C)O3 | -1% | 16µM* | -14%[10.9 µM] | -29%
FC(F)(F)c1cc(CO[C@H]2CCCN[C@H]2c2ccccc2)cc(C(F)(F)F)c1 | ? | 13µM* | -31% | ?
CNc1nc(-c2cccc(C#N)c2)nc2ccccc12 | -3%[11.4 µM] | -8% | 1.3µM* | 6%
CCOc1ccc(N2Cc3ccccc3C2)cc1 | 1% | ? | -61% | 13µM*
Cc1cc(C)c2nc(N(Cc3cccnc3)C(=O)CCS(=O)(=O)c3ccccc3)sc2c1 | 1% | -1% | -7%[10.9 µM] | 1%
Cc1cc(Nc2cccc(C(F)(F)F)c2)nc2ccc(NC(=O)c3cccnc3)cc12 | · | · | · | 13µM*
COCc1nnc(NC(=O)c2cccs2)s1 | 4% | -9% | -22% | -15%
CCC(=O)Nc1cccc(-c2cn3ccsc3n2)c1 | 0% | -16% | -8% | -15%
CCCCN1C(=O)c2[nH]nc(-c3ccccc3O)c2C1c1ccc(OCc2ccccc2)cc1 (stereo not given) | ? | 13µM* | -9%[10.9 µM] | 24%
CCCCCOc1c(Cl)cc(C(=O)N(Cc2ccc(C)o2)C2CCS(=O)(=O)C2)cc1Cl (stereo not given) | 4% | -27% | -12%[10.9 µM] | 9%
O=C(CC(c1ccccc1)c1cc(Br)ccc1O)NCCN1CCOCC1 (stereo not given) | 4% | 8% | -7% | 1%
N#CC(=NCCO)C1=C(O)c2ccccc2C1=O | -1%[11.4 µM] | -16%[9.22 µM] | 0%[10.9 µM] | ?
O=c1cc(-c2ccccc2)oc2cc(O[C@H]3O[C@H](CO)[C@@H](O)[C@H](O)[C@@H]3O)c(O)c(O)c12 | 0%[11.4 µM] | · | · | ·
c1csc(-c2nc3ccccc3[nH]2)c1 | 2% | -15% | -73% | -21%
Cc1ccc(-c2nc(CS(=O)CC(=O)N3CCN(c4cccc(Cl)c4)CC3)c(C)o2)cc1 (stereo not given) | 0% | 13µM* | -9%[10.9 µM] | -7%
COc1cccc(-c2cc(NCc3cccs3)ncn2)c1 | -1%[11.4 µM] | ? | -47% | 25µM*
O=C(Nc1ccc2c(c1)Cc1ccccc1-2)[C@@H]1[C@H](C(=O)O)[C@]2(Cl)C(Cl)=C(Cl)[C@@]1(Cl)C2(Cl)Cl | 3%[11.4 µM] | -12%[9.22 µM] | 8%[10.9 µM] | 17%[9.22 µM]
COc1ccccc1-c1nnc(NC(=O)c2ccc(S(=O)(=O)N(C)Cc3ccccc3)cc2)o1 | 4% | 13µM* | -25% | -2%
N#C/C(=C\c1ccc(-c2ccc(F)cc2F)o1)c1nc2ccccc2[nH]1 | -11% | 6.3µM* | -13%[10.9 µM] | 16µM*
CC(C)Nc1ncnc2c1cnn2-c1ccccc1 | ? | ? | -41% | 13µM*
CC[C@H]1CN(C)[C@H]2Cc3c([nH]c4ccccc34)C(=O)C[C@H]1[C@H]2C(=O)OC | -1%[11.4 µM] | -4%[9.22 µM] | -14%[10.9 µM] | -3%[9.22 µM]
COCCCNC(=O)c1ccc(Cn2c(SCc3ccc(F)cc3)nc3cccnc32)cc1 | · | · | · | 11µM*
SMILES | IkB sig inh | p53ts 39C kill | Imprint erasure | p53ts 32C tox
COc1nc(C)ccc1-c1noc(-c2ccccn2)n1 | -4% | 10µM* | -76% | 10µM*
COc1ccccc1Nc1c2c(nc3ccc(NC(=O)c4cccc(F)c4)cc13)CCCC2 | -1% | 5µM* | -38%[10.9 µM] | 10µM*
Nc1nccc(Nc2ccc(S(N)(=O)=O)cc2)n1 | 0%[11.4 µM] | -19%[9.22 µM] | 15%[10.9 µM] | 3%[9.22 µM]
CCOc1ccc2nc(N3CCN(C(=O)CS(=O)(=O)c4ccc(F)cc4)CC3)sc2c1 | ? | 6.3µM* | -12%[10.9 µM] | 14µM*
O=C(Nc1cccs1)Nc1cc(C(F)(F)F)ccc1Cl | ? | 25µM* | -18%[10.9 µM] | -14%
CCN(CC)c1ccc2c(c1)oc(=O)c1c(Cl)cc(=O)oc12 | ? | 13µM* | -30% | 13µM*
